Data published in publication PMC5700166.

Legend:
Assay in all cases: protein-binding microarray (PBM); PBM: ~300 nM protein, 6 mM HEPES pH 7.8, 80 mM KCl, 0.5 mM EDTA, 0.5 mM EGTA, 6% glycerol, 35 ng/ul poly-dIdC, 1% milk, 1 h, room temperature; Ap Aiptasia and Nv Nematostella (sea anemones) / Co Capsaspora / Aq Amphimedon (sponge) / Dm Drosophila / Hu human; RHD is the Rel homology domain; high values mean tight binding
Conditions in all cases: dsDNA, one strand shown
GST-Ap-NF-kB RHD = biological target: T1, GST-Ap-NF-kB RHD (Exaiptasia pallida (Aiptasia), UniProt A0A913YAJ5 2-422)
T1 sequence: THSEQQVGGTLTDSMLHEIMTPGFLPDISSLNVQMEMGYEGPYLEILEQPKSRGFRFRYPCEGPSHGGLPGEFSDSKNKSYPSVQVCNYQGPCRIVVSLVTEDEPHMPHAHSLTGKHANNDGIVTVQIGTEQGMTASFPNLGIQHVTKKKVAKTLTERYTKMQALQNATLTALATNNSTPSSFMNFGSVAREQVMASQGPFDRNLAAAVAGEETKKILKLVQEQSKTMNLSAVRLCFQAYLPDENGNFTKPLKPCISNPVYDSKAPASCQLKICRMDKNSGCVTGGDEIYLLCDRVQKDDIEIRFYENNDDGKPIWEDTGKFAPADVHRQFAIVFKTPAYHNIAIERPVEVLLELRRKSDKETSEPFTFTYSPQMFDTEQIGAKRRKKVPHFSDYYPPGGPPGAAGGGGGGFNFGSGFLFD

[1] = biological target: T2, GST-Nv-NF-kB (Cys allele) (Nematostella vectensis, UniProt E5G601 2-411)
T2 sequence: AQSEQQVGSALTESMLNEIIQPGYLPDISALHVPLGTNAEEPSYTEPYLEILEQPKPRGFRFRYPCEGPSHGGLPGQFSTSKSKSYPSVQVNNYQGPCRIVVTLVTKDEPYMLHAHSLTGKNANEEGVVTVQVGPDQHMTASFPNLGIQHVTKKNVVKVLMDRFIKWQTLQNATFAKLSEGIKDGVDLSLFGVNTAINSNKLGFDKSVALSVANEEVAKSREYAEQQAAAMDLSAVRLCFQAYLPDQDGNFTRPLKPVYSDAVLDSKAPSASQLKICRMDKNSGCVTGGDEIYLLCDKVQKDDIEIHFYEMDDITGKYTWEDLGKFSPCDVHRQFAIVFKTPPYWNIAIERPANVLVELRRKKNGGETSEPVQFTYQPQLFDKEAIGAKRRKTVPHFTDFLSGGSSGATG

GST-Co-NF-kB = biological target: T3, GST-Co-NF-kB (Capsaspora owczarzaki, UniProt F1ARL5 200-546)
T3 sequence: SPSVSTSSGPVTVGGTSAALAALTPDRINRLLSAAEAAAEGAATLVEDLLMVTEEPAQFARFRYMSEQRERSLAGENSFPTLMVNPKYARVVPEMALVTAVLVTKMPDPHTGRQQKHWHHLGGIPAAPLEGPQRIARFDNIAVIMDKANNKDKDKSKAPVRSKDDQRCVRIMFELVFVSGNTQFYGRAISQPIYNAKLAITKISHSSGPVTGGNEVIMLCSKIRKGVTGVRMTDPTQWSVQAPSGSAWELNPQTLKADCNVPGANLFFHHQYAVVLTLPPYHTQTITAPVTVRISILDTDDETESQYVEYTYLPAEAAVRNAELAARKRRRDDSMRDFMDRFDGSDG

GST-Dm-Relish = biological target: T4, GST-Dm-Relish (Drosophila melanogaster, UniProt Q94527 99-473)
T4 sequence: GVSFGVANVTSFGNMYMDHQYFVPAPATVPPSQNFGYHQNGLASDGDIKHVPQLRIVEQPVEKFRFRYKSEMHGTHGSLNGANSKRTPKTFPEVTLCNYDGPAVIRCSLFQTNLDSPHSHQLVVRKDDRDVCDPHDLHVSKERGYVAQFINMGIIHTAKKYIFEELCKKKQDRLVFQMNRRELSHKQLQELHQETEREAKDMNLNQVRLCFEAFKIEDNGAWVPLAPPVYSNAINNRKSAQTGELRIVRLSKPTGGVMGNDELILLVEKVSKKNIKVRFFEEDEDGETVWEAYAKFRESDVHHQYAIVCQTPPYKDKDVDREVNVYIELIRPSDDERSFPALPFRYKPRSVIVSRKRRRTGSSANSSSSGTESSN

GST-Aq-NF-kB = biological target: T5, GST-Aq-NF-kB (Amphimedon queenslandica, UniProt A9Y5G7 2-389)
T5 sequence: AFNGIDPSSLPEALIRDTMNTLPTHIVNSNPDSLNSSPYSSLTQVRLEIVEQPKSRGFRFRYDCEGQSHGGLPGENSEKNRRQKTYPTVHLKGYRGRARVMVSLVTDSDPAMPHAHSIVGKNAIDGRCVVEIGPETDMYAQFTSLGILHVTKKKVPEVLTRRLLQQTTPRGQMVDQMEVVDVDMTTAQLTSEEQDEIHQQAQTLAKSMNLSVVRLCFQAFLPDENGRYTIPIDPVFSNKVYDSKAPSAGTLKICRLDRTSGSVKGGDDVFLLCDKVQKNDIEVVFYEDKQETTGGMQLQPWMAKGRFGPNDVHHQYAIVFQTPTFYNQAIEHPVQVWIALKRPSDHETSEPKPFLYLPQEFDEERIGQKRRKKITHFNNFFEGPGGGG

Sequence	binding signal (GST-Ap-NF-kB RHD) [z-score]	binding signal [1] [z-score]	binding signal (GST-Co-NF-kB) [z-score]	binding signal (GST-Dm-Relish) [z-score]	binding signal (GST-Aq-NF-kB) [z-score]
CCGATTAACATCACCCAGGGAAATGATGTTAATCGGGTCTTGATTCGCTTGACGCTGCTG	1.54	2.66	2.73	1.46	2.69
CCGATTAACATCAGGGGGTAGGATGATGTTAATCGGGTCTTGATTCGCTTGACGCTGCTG	4.15	2.75	3.64	1.35	2.89
CCGATTAACATCACGGGAACCCCTGATGTTAATCGGGTCTTGATTCGCTTGACGCTGCTG	5.04	2.85	1.9	9.89	5.86
CCGATTAACATCAGGGGACAACCTGATGTTAATCGGGTCTTGATTCGCTTGACGCTGCTG	4.96	4.76	3.44	3.96	5.18
CCGATTAACATCACCCCTCCCCGTGATGTTAATCGGGTCTTGATTCGCTTGACGCTGCTG	5.01	3.48	4.15	3.47	3.26
CCGATTAACATCAGGGGGGCACCTGATGTTAATCGGGTCTTGATTCGCTTGACGCTGCTG	4.84	3.13	3.02	3.62	4.5
CCGATTAACATCAGGGGGTACACTGATGTTAATCGGGTCTTGATTCGCTTGACGCTGCTG	4.19	2.66	4.33	3.21	3.31
CCGATTAACATCAAAACAGTCCCTGATGTTAATCGGGTCTTGATTCGCTTGACGCTGCTG	4.53	5.79	1.26	3.28	6.16
CCGATTAACATCACGGGAGTTCCTGATGTTAATCGGGTCTTGATTCGCTTGACGCTGCTG	3.99	3.71	1.77	4.98	5.04
CCGATTAACATCAGGACTACCCCTGATGTTAATCGGGTCTTGATTCGCTTGACGCTGCTG	3.7	3.48	1.83	2.36	6.48
CCGATTAACATCAATGCACCCCCTGATGTTAATCGGGTCTTGATTCGCTTGACGCTGCTG	4.19	2.93	3.47	3.29	3.4
CCGATTAACATCAGGATTGCCCCTGATGTTAATCGGGTCTTGATTCGCTTGACGCTGCTG	2.91	4.26	1.5	2.51	5.63
CCGATTAACATCAGAAATCTCCCTGATGTTAATCGGGTCTTGATTCGCTTGACGCTGCTG	3.4	5.21	2.43	1.79	5.79
CCGATTAACATCAGGTTTTCCCATGATGTTAATCGGGTCTTGATTCGCTTGACGCTGCTG	3.58	3.91	4.33	5.47	4.82
CCGATTAACATCAGGGGTTACACTGATGTTAATCGGGTCTTGATTCGCTTGACGCTGCTG	2.67	1.04	2.66	2	2.36
CCGATTAACATCAGGGAAAGAACTGATGTTAATCGGGTCTTGATTCGCTTGACGCTGCTG	1.89	3.99	2.55	6.83	4.9
CCGATTAACATCAAGTCCCCCAATGATGTTAATCGGGTCTTGATTCGCTTGACGCTGCTG	4.26	3.66	3.84	2.8	3.76
CCGATTAACATCAGGAATACCCCTGATGTTAATCGGGTCTTGATTCGCTTGACGCTGCTG	6.59	6.44	4.14	6.46	6.92
CCGATTAACATCATCCGGGAAAATGATGTTAATCGGGTCTTGATTCGCTTGACGCTGCTG	2.01	3.79	4.53	1.58	2.54
CCGATTAACATCACAAACTTCCCTGATGTTAATCGGGTCTTGATTCGCTTGACGCTGCTG	3.81	4.26	2.51	3.48	4.68
CCGATTAACATCAAATATACCCCTGATGTTAATCGGGTCTTGATTCGCTTGACGCTGCTG	4.01	3.4	5.87	2.64	4.15
CCGATTAACATCAGGGAGATACCTGATGTTAATCGGGTCTTGATTCGCTTGACGCTGCTG	4	4.81	1.64	4.25	7.69
CCGATTAACATCAGGGGGTGATATGATGTTAATCGGGTCTTGATTCGCTTGACGCTGCTG	3.88	3.66	4.73	2.63	4.56
CCGATTAACATCATCCCCCCCCATGATGTTAATCGGGTCTTGATTCGCTTGACGCTGCTG	6.69	4.12	7.34	4.5	5.38
CCGATTAACATCAGGCTTTCCCATGATGTTAATCGGGTCTTGATTCGCTTGACGCTGCTG	1.49	2.94	2.07	2.07	2.88
CCGATTAACATCACTGTTTTCCCTGATGTTAATCGGGTCTTGATTCGCTTGACGCTGCTG	2.63	4.15	4.9	1.62	3.31
CCGATTAACATCAGGGGGGTACATGATGTTAATCGGGTCTTGATTCGCTTGACGCTGCTG	5.31	2.52	5.22	4.13	3.31
CCGATTAACATCAGGGAAATTCATGATGTTAATCGGGTCTTGATTCGCTTGACGCTGCTG	4.54	6.28	4.15	2.26	5.94
